From PubChem BioAssay AID720514 (Broad Institute, 2013)
About 300 (14%) of roughly 2,100 compounds were called active. About 2% were inconclusive and are not listed.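 How the source made its calls: active means every replicate test run called active, with the signal falling and half-maximal concentration within twice the top valid dose; inconclusive means the replicate test runs disagree in their calls; inactive means every test run inactive, including effects in the opposite direction.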 Only a sample is shown. Measured potencies and affinities stand elsewhere.

experiment: reduced cellular PGC1a acetyl-lysine signal – cell-based, cherry-picked samples, dose response (AID 720514); settings: U2OS PGC1a acetylation, AlphaLISA, overnight; series mostly up to 19.5 µM;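 further: actives lower the acetylation signal so they count as inhibitors of PGC1a acetylation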

outcome, inactive:
C[C@@H]1CN([C@H](C)CO)C(=O)c2c(c3ccccc3n2C)-c2ccccc2CO[C@@H]1CN(C)C(=O)c1ccc(F)cc1
Oc1ccc(Nc2nnc(-c3ccc(O)cc3)c3ccccc23)cc1
O=C(CC1SC(=Nc2ccc3c(c2)OCCO3)NC1=O)Nc1ccc(F)cc1F (stereo not drawn)
CCOC(=O)C1=C[C@@H](C(C)(C)C)N(S(=O)(=O)c2ccc(C)cc2)[C@H]1c1ccccc1
CC(C)(C)n1nnnc1CN(Cc1ccc(F)cc1)Cc1ccco1
CCOC(=O)c1c(C)n(C)c2ccc(OCC(O)Cn3nc(C)c(Br)c3C)cc12 (stereo not drawn)
CCOC(=O)c1c(CN2CCN(CC#N)CC2)n(C)c2cc(Br)c(OC)cc12
O=C(NN1c2ccccc2CCc2ccccc21)c1ccccc1Br
CCOCCn1c(CN(Cc2ccccc2)Cc2ccccc2)nc2c1c(=O)n(C)c(=O)n2C
CC(=O)Nc1nonc1-c1nc2ccccc2n1Cc1ccccc1
CCOC(=O)CNS(=O)(=O)c1cc(-c2nnc(Nc3ccc4c(c3)OCO4)c3ccccc23)ccc1C
O=C(COCc1cc(-c2ccc3c(c2)OCO3)on1)Nc1cccnc1
O=C(COc1ccc([N+](=O)[O-])cc1)Nc1ccc(C(=O)NCc2cccnc2)cc1
CCOC(=O)C(NC(=O)c1ccccc1OCC)(Nc1ncccn1)C(F)(F)F (stereo not drawn)
Cc1c(C(=O)OCC(=O)c2c(N)n(CC(C)C)c(=O)n(C)c2=O)oc2ccccc12
COc1ccc(C2N(S(=O)(=O)c3ccccc3)CCN2S(=O)(=O)c2ccc(C)cc2)cc1 (stereo not drawn)
Cc1ccc(S(=O)(=O)N2CCN(S(=O)(=O)c3ccc(C)cc3)C2c2ccccc2)cc1
O=C(NCc1cccs1)c1ccc(Cl)c(S(=O)(=O)N2CCCC2)c1
COc1ccc(C(CNC(=O)c2cccc(N(C)C)c2)N2CCCC2)cc1 (stereo not drawn)
C[C@@H]1CN([C@H](C)CO)C(=O)c2c(c3ccccc3n2C)-c2ccccc2CO[C@@H]1CN(C)C(=O)[C@H](C)c1ccccc1
COc1cc(CNC(=O)c2cc(-c3cc(C)cc(F)c3)n[nH]2)cc(OC)c1
Cc1ccc(NC(=O)c2c(C(F)(F)F)nn(C)c2SCc2ccc(Cl)cc2)cc1C
CC(=O)Nc1cc(C(=O)OCc2cccc([N+](=O)[O-])c2)ccc1C
O=C(Nc1c(F)cccc1F)c1ccc(-n2cncn2)nc1
CC(C)(C)c1ccc(C(=O)Nc2ccc(C(=O)NCc3cccnc3)cc2)cc1
Cc1ccc(C(=O)c2c[nH]c(C(=O)NCc3cccnc3)c2)cc1
CCO[C@H]1OC(C(=O)N2CCCCCCC2)=C[C@@H](C2CCCCC2)[C@@H]1CCCO
Cc1cc(=O)oc2cc(OCC(=O)OCC(=O)Nc3ccccc3F)ccc12
C[C@@H]1CN([C@H](C)CO)C(=O)c2c(c3ccccc3n2C)-c2ccccc2CO[C@@H]1CN(C)C(=O)c1ccccc1
C[C@@H]1CN([C@@H](C)CO)C(=O)c2c(c3ccccc3n2C)-c2ccccc2CO[C@@H]1CN(C)C(=O)c1ccccc1
CC(C)c1ccc(NC(=O)c2ccc3c(c2)CCN3S(C)(=O)=O)cc1
COc1ccc(C#Cc2cnc3c(c2)C(=O)N([C@H](C)CO)C[C@H](C)[C@H](CN(C)S(=O)(=O)c2cccs2)O3)cc1OC
COc1ccc(-c2cnc3c(c2)C(=O)N([C@H](C)CO)C[C@@H](C)[C@H](CN(C)C(=O)C2CCC2)O3)cc1
COc1ccc(C#Cc2cnc3c(c2)C(=O)N([C@H](C)CO)C[C@H](C)[C@H](CN(C)S(=O)(=O)c2cccc(F)c2)O3)cc1OC
COc1ccc(NC(=O)N(C)C[C@H]2OCc3ccccc3-c3c(n(C)c4ccccc34)C(=O)N([C@@H](C)CO)C[C@H]2C)c(OC)c1
O=C(Nc1ccc(-c2noc(-c3cccs3)n2)cc1)c1cccnc1
CCOC(=S)SCC(=O)Nc1nc(C)c(C)s1
CC(=O)n1cc([C@@H]2C=C(C(=O)Nc3ccccc3)O[C@H](OCc3ccc(CO)cc3)C2)c2ccccc21
Cc1cc(C(=O)NNS(=O)(=O)c2ccccc2C(F)(F)F)nn1C(C)(C)C
C[C@@H]1CN([C@@H](C)CO)C(=O)c2c(c3ccccc3n2C)-c2ccccc2CO[C@@H]1CN(C)C(=O)Nc1ccccc1C(F)(F)F
COc1cccc(S(=O)(=O)N(C)C[C@@H]2Oc3cc(C4=CCCC4)ccc3S(=O)(=O)N([C@H](C)CO)C[C@@H]2C)c1
O=C(NC(Nc1cc(C(F)(F)F)ccc1Cl)C(=O)c1ccccc1)c1ccccc1 (stereo not drawn)
CCN(CC)CCNC(=O)c1ccc2c(c1NCCO)C(=O)c1ccccc1C2=O
CCCCn1c(CN(Cc2ccccc2)Cc2ccccc2)nc2c1c(=O)n(C)c(=O)n2C
CN1Cc2c(N3CCOCC3)nc3sc(C(=O)c4ccc(Br)cc4)c(N)c3c2CC1(C)C
O=C(c1ccccc1)C(O)(Cc1ccccc1)c1ccccc1 (stereo not drawn)
COc1ccc(S(=O)(=O)N2CCOCC2)cc1NC(=O)CCNC(=O)c1ccc([N+](=O)[O-])cc1
CC1CCN(S(=O)(=O)c2ccc(NC(=O)c3ccccc3F)cc2)CC1
CCOC(=O)C1=CC[C@@H](c2ccc(OC)cc2)N(S(=O)(=O)c2ccc(C)cc2)[C@H]1CC
CN(C(=O)C1CC1)C1CCS(=O)(=O)C1 (stereo not drawn)
CCOc1ccccc1NC(=O)CSc1cn[nH]n1
O=S1(=O)CCOC[C@H](CC2CCCCC2)N1Cc1ccc(F)cc1
COc1ccc([C@H]2/C=C\CN(S(=O)(=O)/C=C/c3ccccc3)[C@@H](C)C(=O)N2Cc2ccc(F)cc2)cc1
Cc1ccc(CN(CC(O)COc2cccc3[nH]cc(C)c23)C(C)(C)C)cc1 (stereo not drawn)
C#CCN1[C@H](/C=C/C2CC2)[C@H](Cc2ccccc2)OC(=O)[C@@H]1[C@@H]1N[C@@H](C(=O)OC)C(C)(C)S1
CCCN(CCC)CCNC(=O)c1cc2c(=O)n(CC)c3ccccc3c2s1
COc1ccc(S(=O)(=O)N2CCOCC2)cc1NC(=O)CCNC(=O)c1ccc(Cl)cc1
C[C@H](CO)N1C[C@H](C)[C@H](CN(C)Cc2ccc(C(=O)O)cc2)Oc2ncc(-c3ccccc3)cc2C1=O
CC(C)C#Cc1cnc2c(c1)C(=O)N([C@@H](C)CO)C[C@@H](C)[C@@H](CN(C)C(=O)c1ccccn1)O2
C[C@H]1CN([C@@H](C)CO)C(=O)c2cc(/C=C/c3ccccc3)cnc2O[C@H]1CN(C)C(=O)CN(C)C
COc1ccc(S(=O)(=O)N(C)C[C@H]2Oc3cc(C4=CCCC4)ccc3S(=O)(=O)N([C@H](C)CO)C[C@@H]2C)cc1
Cc1ccccc1-c1ccc2c(c1)O[C@H](CN(C)Cc1ccncc1)[C@@H](C)CN([C@@H](C)CO)S2(=O)=O
C[C@@H]1CN([C@@H](C)CO)C(=O)c2cc(C#CC3CCCC3)cnc2O[C@H]1CN(C)C(=O)Nc1ccccc1
COc1ccc(C)cc1NS(=O)(=O)c1ccc(NC(=O)CN(c2cc([N+](=O)[O-])ccc2C)S(C)(=O)=O)cc1
CCOC(=O)CCc1c(C)c2ccc(O)cc2oc1=O
OCc1ccc2c(c1)c(-c1ccc3c(c1)OCCO3)c(-c1ccccc1)n2-c1ccccc1
CCCCCOC(=O)Cc1c(O)c2ccccc2n(C)c1=O
CC(OC(=O)C1CCCC1)C(=O)Nc1ccc(C(N)=O)cc1 (stereo not drawn)
CCCCN(CC)CCCNC(=O)c1cc2c(=O)n(CC)c3ccccc3c2s1
C[C@H](CO)N1C[C@H](C)[C@@H](CN(C)Cc2ccc3c(c2)OCO3)Oc2cc(Br)ccc2S1(=O)=O
C[C@@H]1CN([C@@H](C)CO)C(=O)CCCn2nncc2CO[C@H]1CN(C)CC1CCCCC1
CC(C)CC#Cc1ccc2c(c1)O[C@H](CN(C)Cc1ccccc1)[C@H](C)CN([C@@H](C)CO)S2(=O)=O
C[C@@H]1CN([C@@H](C)CO)C(=O)c2cc(/C=C/c3ccccc3)cnc2O[C@@H]1CN(C)Cc1cccnc1
COc1ccccc1/C=C1\SC(=S)N(CCC(=O)NCCCn2ccnc2)C1=O
COc1cccc(NC(=O)N(C)C[C@H]2OCc3ccccc3-c3c(n(C)c4ccccc34)C(=O)N([C@@H](C)CO)C[C@@H]2C)c1
C[C@@H]1CN([C@@H](C)CO)C(=O)c2c(c3ccccc3n2C)-c2ccccc2CO[C@@H]1CN(C)C(=O)c1cc(Cl)cc(Cl)c1
C[C@H](CO)N1C[C@H](C)[C@@H](CN(C)CC2CCCCC2)Oc2c(NC(=O)c3nc4ccccc4s3)cccc2C1=O
C[C@H]1CN([C@@H](C)CO)S(=O)(=O)c2ccc(C#CCN(C)C)cc2O[C@@H]1CN(C)Cc1ccc2c(c1)OCO2
C[C@H](CO)N1C[C@H](C)[C@H](CN(C)Cc2ccc(C(=O)Nc3ccccc3N)cc2)Oc2c(NC(=O)c3ccncc3)cccc2C1=O
Nc1c(C(=O)c2ccccc2)sc2nsc(SCCN3CCCC3)c12
COc1ccc(S(=O)(=O)Nc2ccc3c(c2)C(=O)N([C@H](C)CO)C[C@H](C)[C@H](CN(C)S(=O)(=O)c2cn(C)cn2)OCCCC[C@@H](C)O3)cc1
COC(=O)C(Nc1ccccc1Cl)(c1cc(C)c(O)c(C)c1)C(F)(F)F (stereo not drawn)
CC(C)(C)c1ccc(C(=O)c2c[nH]c(C(=O)NCc3cccnc3)c2)cc1
